Bioassay records deposited in PubChem by National Center for Advancing Translational Sciences (NCATS).
In the library only some 5.5% were active in any assay of this set; here they are far more common.
Six1-Eya2 blk – Six1/Eya2 interaction inhibition | Q15475+O00167 | AlphaScreen GST-Six1/His-Eya2 binding, biochemical; hits give low values | activity change, % (concentration not given with the values) | 360,000 tested, 0.56% active | AID 651725; in the data active = activity change below about -65%; inconclusive = mostly about -30% to -63%; also: % is scaled to controls: 0 for no effect and ±100 for the full control effect
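Six1/Eya2 binding was read as AlphaScreen signal after compounds were pinned into GST-Six1 plus His-tagged Eya2 (5X stock 250/500 nM) in pH 8.0 Tris/NaCl/TCEP buffer, beads added, then incubated 1 h, 37 C, dark.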
RORgamma inh – blocks mouse ROR gamma transcriptional activity; P51450; Drosophila S2 Gal4-RORgamma UAS-luciferase reporter, 20 h; Potency, µM (top dose mostly 53.6 µM), inactives show top-dose activity change, negative = inhibition, actives largely listed as inhibitors; 310,000 tested, 5.4% active; AID 2551; also: potency is read from the fitted curve at half-maximal effect; % is scaled to controls: 0 for no effect and ±100 for the full control effect; nearly all actives have a fitted effect of over 60% in size
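Stable Schneider cell line, Gal4 DNA-binding domain fused to ROR gamma, UAS-luciferase. Cmpd 1 hr RT → CuSO4 700 uM final → 20 hr RT → luciferase reagent 10 min → luminescence.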
VP16 counter – inhibits Gal4-VP16 luciferase reporter, ROR gamma counter-screen | Drosophila S2 Gal4-VP16 UAS-luciferase, luminescence, 20 h | Potency, µM (titrated, usually from 53.6 µM), without a hit: top-dose activity, negative = inhibition, most hits filed as inhibitors | 310,000 tested, 3.5% active | AID 2546;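 also: Gal4-VP16 expression switched on by copper sulfate through the metallothionein promoter; potency is read from the fitted curve at half-maximal effect; % is scaled to controls: 0 for no effect and ±100 for the full control effect; nearly all actives have a fitted effect of over 50% in size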
CBFb-RUNX1 inh – inhibitors of human CBF-beta and RUNX1 interaction; 230,000 tested, under 10 active; Q01196+Q13951; AlphaScreen CBFb-His/RUNX1-biotin binding, biochemical; Potency, µM (highest dose often 59.8 µM), without a hit: at the highest dose activity, negative = inhibition, actives largely listed as inhibitors; AID 1477; also: % of control where 0% means no effect
Target sequence (Q01196 whole entry, looked up): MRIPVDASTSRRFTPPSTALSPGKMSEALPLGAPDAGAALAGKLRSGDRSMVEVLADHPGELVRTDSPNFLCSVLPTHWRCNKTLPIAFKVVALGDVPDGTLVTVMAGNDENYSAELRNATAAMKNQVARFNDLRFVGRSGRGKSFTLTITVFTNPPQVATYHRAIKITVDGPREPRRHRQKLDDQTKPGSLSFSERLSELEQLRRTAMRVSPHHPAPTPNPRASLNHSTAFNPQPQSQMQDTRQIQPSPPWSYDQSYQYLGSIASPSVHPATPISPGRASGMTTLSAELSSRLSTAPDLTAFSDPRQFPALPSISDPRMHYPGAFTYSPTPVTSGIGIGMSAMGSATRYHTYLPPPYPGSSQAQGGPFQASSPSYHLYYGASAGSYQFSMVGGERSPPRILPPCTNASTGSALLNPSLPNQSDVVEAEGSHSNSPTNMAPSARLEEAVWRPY
Target sequence (Q13951 whole entry, looked up): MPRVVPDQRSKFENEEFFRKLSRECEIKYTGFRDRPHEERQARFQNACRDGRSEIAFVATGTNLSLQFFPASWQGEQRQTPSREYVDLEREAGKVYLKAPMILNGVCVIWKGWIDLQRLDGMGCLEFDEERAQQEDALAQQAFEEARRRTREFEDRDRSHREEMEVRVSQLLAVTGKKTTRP
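Read-out: AlphaScreen. Format: His-CBF-beta with biotinylated RUNX1 (30 nM each) preincubated 20 min, compound 15 min, Ni-chelate plus streptavidin beads 90 min; room temperature throughout.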
MBNL1-CUG inh – inhibitors of human MBNL1 binding to CUG repeat RNA. Q9NR56. TR-FRET MBNL1-His/biotin-(CUG)12 binding, 665/545 ratio. Potency, µM (doses to about 57.5 µM), inactives show at the highest dose activity change, negative = inhibition, hits mostly inhibitors. 280,000 tested, 0.036% active; active = well fitted inhibition curve with a large enough effect in the signal ratio, with a control signal flat, not every such curve was filed as active; inconclusive = small, poorly fitted or top-dose-only effect, or effect the other way, or a change in a side signal; inactive = no such curve, though single readings can be large or run the other way; the % refers to the signal ratio; also: potency is read from the fitted curve at half-maximal effect; % is scaled to controls: 0 for no effect and ±100 for the full control effect
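Ratiometric TR-FRET (665 over 545 nm, excitation 340 nm) tracks disruption of MBNL1-His/biotin-(CUG)12 complex after 60 min at room temperature, with compounds at 92 nM to 58 uM final.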
CtBP-E1A blk – blocks the CtBP interaction with E1A. AlphaScreen GST-E1A/His-CtBP binding, 1536-well; hits give low values. activity change, % (no concentration beside the values). 340,000 tested, 0.49% active; in the data active = activity change below about -65%; inconclusive = mostly about -30% to -63%; also: % is scaled to controls: 0 for no effect and ±100 for the full control effect
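In 5 uL wells, 23 nL compound meets equimolar GST-E1A and His-CtBP (5X stock 125 nM each) for 2 h, 37 °C. Beads (5X, 50 ug/mL) then 1 h, 37 °C, dark.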
* hit, by the source's call; ? = inconclusive; . = no result shown; [ ] = another dose, or the depositor's remark. Unless noted, calls follow the shape of the dose curve; as a rule, active = well fitted curve in the direction sought with a large enough effect; inconclusive = small, poorly fitted or top-dose-only effect, or another doubt; inactive = no such curve, though single readings can be large; an effect the other way counts as inactive or inconclusive.

SMILES	Six1-Eya2 blk	RORgamma inh	VP16 counter	CBFb-RUNX1 inh	MBNL1-CUG inh	CtBP-E1A blk
CCOC(=O)c1[nH]c2ccc(OC)cc2c1NC(=S)N1CCN(c2cccc(C)c2C)CC1	-18.3	4.47µM*	?	-9.4%	115.5%	-18.6
COc1cc(CN2C[C@@H](CO)O[C@@H](n3cnc4c(NCc5ccco5)ncnc43)C2)cc(OC)c1OC	-4.8	.	.	.	.	0.9
S=c1[nH]nc(Cc2c[nH]c3ccccc23)o1	1.1	-6.9%	-12.8%	0.8%	-3.8%	2.1
CCCCn1c(N)c(N(CC(C)C)C(=O)CSCc2c(C)noc2C)c(=O)[nH]c1=O	1.0	.	.	.	.	2.2
CCN(c1ccccc1)S(=O)(=O)c1ccc(C(=O)Nc2nnc(CSC)o2)cc1	-7.0	0.355µM*	0.891µM*	-15.3%	-2.1%	.
CC(=N\NC(=O)c1ccccc1)/C(=N/O)C(=O)Nc1ccccc1	-10.6	5.01µM*	?	.	13.7%	-9.5
COc1ccc(Cl)cc1NC(=O)CN(C)C(=O)c1ccc2c(c1)CC(c1ccccc1)OC2=O (configuration not stated)	-6.2	.	.	.	.	-1.0
Cc1[nH]n(-c2ccccc2)c(=S)c1C=NCCCN=Cc1c(C)[nH]n(-c2ccccc2)c1=S	-16.7	0.631µM*	1.78µM*	-0.6%	?	0.0
Cc1csc(NC(=O)c2ccc(OCC3CCCO3)cc2)n1 (configuration not stated)	-2.3	3.55µM*	?	-2.9%	3.5%	0.8
Cc1ccc(O)c(/C=N/NC(=O)CN2CCCC2)c1	-65.2*	12.6µM*	?	.	6.0%	.
CC(C)Oc1ccc(C(=O)Nc2nc3ccccc3[nH]2)cc1	-1.3	1.12µM*	2.82µM*	.	1.3%	1.2
CC(C)COc1ccc(C(=O)N/N=C/c2ccoc2)cc1	-0.9	17.8µM*	14.1µM*	.	-0.3%	-8.7
CCCNC(=O)CCn1nc(-c2ccc(C)cc2)c2ccccc2c1=O	-2.2	23.7%	6.6%	.	4.0%	4.5
O=C(COC(=O)c1ccc(Cl)cc1[N+](=O)[O-])NCc1ccco1	-6.3	.	.	.	.	-8.1
CC(=O)Nc1cccc(C(=O)/C=C/c2ccc(Br)cc2)c1	5.0	?	?	-2.4%	.	-14.9
COc1ccccc1-c1oc2ccccc2c(=O)c1OC	.	-19.5%	-2.0%	2.9%[21.7 µM]	.	.
Cc1[nH]n(-c2ccccc2)c(=O)c1C(=O)c1ccccc1	-1.7	?	19.8%	6.9%	-5.9%	3.6
Cc1cc(C)nc(SC2CC(=O)N(c3ccc(Br)cc3)C2=O)n1 (configuration not stated)	-9.6	25.3%	7.5%	.	-2.8%	10.1
O=C(COC(=O)/C=C/c1ccc(F)cc1)NC1CCS(=O)(=O)C1 (configuration not stated)	-1.6	.	.	.	.	-0.7
c1cncc(-c2nc(-n3ccnc3)c3ccccc3n2)c1	.	-2.1%	-0.9%	.	.	.
CCOc1ccccc1NC(=O)C1CCN(C(=O)C2CC(=O)N(c3ccc(C)cc3)C2)CC1 (configuration not stated)	4.9	-3.2%	5.4%	.	-6.4%	-10.8
C/C(Cn1nnc([N+](=O)[O-])n1)=N\NC(=O)c1ccc(Cl)c(Cl)c1	-1.7	12.6µM*	?	-2.9%	?	14.3
CCOC(=O)N1CCN(C(=S)NC(=O)c2cncc(Br)c2)CC1	1.2	1.12µM*	2.51µM*	-10.3%	.	5.2
O=C(NC(=S)N1CCN(C/C=C/c2ccccc2)CC1)c1ccco1	-6.3	1.12µM*	3.98µM*	-6.1%	-4.8%	2.5
S=c1[nH]nc(-c2ccccc2)n1/N=C/c1ccc(Cl)cc1	-17.2	1.12µM*	?	.	5.0%	.
COc1cc(C(=O)NC(C)CCc2ccccc2)cc(OC)c1OC (configuration not stated)	-2.6	-9.7%	1.3%	.	-1.2%	-5.4
CNc1cccnc1C=NNC(N)=S	-88.5*	.	.	.	.	0.0
